# According to the supplement of paper PMC8728848:
# The entries come from a sample that favours the strongest signals as a whole.
# B1: FliC (Clostridium difficile) (protein)
# chain: MRVNTNVSALIANNQMGRNVNGQSKSMEKLSSGVRIKRAADDAAGLAISEKMRAQIKGLDQAGRNVQDGISVVQTAEGSLEETGNILQRMRTLSLQSANEINNTEEREKIADELTQLKDEIERISSSTEFNGKKLLDGTSSTIRLQVGASYGTNVSGTSNNNNEIKIQLVNTASIMASAGITTASIGSMKAGGTTGTDAAKTMVSSLDAALKSLNSSRAKLGAQQNRLESTQNNLNNTLENVTAAESRIRDTDVASEMVNLSKMNILVQASQSMLAQANQQPQGVLQLLG
# Experiments:
# Assay in all cases: glycan array binding signal (z-score within array); higher = stronger binding
# Settings in all cases: glycan notation: IUPAC condensed, linker removed
# GalNAc(b1-3)Gal = biological target: GalNAc(b1-3)Gal
# How it was run: (§1)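 The binding signal is a Z-score computed within each array. Data were drawn from 3228 arrays in the Consortium for Functional Glycomics database, restricted to those with a known protein sequence. Scores were averaged over arrays of the same protein sequence at different concentrations or buffers, and over linkers, and negative values can be taken as non-binding.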
# GalNAc6S(b1-4)GlcNAc = biological target: GalNAc6S(b1-4)GlcNAc
# How it was run: as §1
# Glc(b1-6)Glc = biological target: Glc(b1-6)Glc
# How it was run: as §1
# [1] = biological target: GlcNAc(a1-4)Gal(b1-3)GlcNAc
# How it was run: as §1
# [2] = biological target: GlcNAc(b1-2)Man(a1-3)[GlcNAc(b1-2)Man(a1-6)]Man(b1-4)GlcNAc(b1-4)[Fuc(a1-6)]GlcNAc
# How it was run: as §1
# [3] = biological target: GlcNAc(b1-3)Gal(b1-4)GlcNAc(b1-2)[GlcNAc(b1-3)Gal(b1-4)GlcNAc(b1-6)]Man(a1-6)[GlcNAc(b1-3)Gal(b1-4)GlcNAc(b1-2)Man(a1-3)]Man(b1-4)GlcNAc(b1-4)GlcNAc
# How it was run: as §1
# [4] = biological target: GlcNAc(b1-3)Gal(b1-4)GlcNAc(b1-3)Gal(b1-4)GlcNAc(b1-2)Man(a1-3)[GlcNAc(b1-3)Gal(b1-4)GlcNAc(b1-3)Gal(b1-4)GlcNAc(b1-2)Man(a1-6)]Man(b1-4)GlcNAc(b1-4)GlcNAc
# How it was run: as §1
# [5] = biological target: GlcNAc(b1-3)Gal(b1-4)GlcNAc(b1-3)Gal(b1-4)GlcNAc(b1-3)Gal(b1-4)GlcNAc(b1-2)Man(a1-3)[GlcNAc(b1-3)Gal(b1-4)GlcNAc(b1-3)Gal(b1-4)GlcNAc(b1-3)Gal(b1-4)GlcNAc(b1-2)Man(a1-6)]Man(b1-4)GlcNAc(b1-4)[Fuc(a1-6)]GlcNAc
# How it was run: as §1
# [6] = biological target: GlcNAc(b1-3)Gal(b1-4)GlcNAc(b1-3)Gal(b1-4)GlcNAc(b1-3)Gal(b1-4)GlcNAc(b1-3)Gal(b1-4)GlcNAc(b1-2)Man(a1-3)[GlcNAc(b1-3)Gal(b1-4)GlcNAc(b1-3)Gal(b1-4)GlcNAc(b1-3)Gal(b1-4)GlcNAc(b1-3)Gal(b1-4)GlcNAc(b1-2)Man(a1-6)]Man(b1-4)GlcNAc(b1-4)[Fuc(a1-6)]GlcNAc
# How it was run: as §1
# [7] = biological target: GlcNAc(b1-3)[GlcNAc(b1-6)]Gal(b1-4)GlcNAc
# How it was run: as §1
# GlcNAc(b1-6)GalNAc = biological target: GlcNAc(b1-6)GalNAc
# How it was run: as §1
# [8] = biological target: GlcNAc6S(b1-3)Gal(b1-4)GlcNAc
# How it was run: as §1
# [9] = biological target: Man(a1-2)Man(a1-6)[Man(a1-3)]Man(a1-6)[Man(a1-2)Man(a1-2)Man(a1-3)]Man
# How it was run: as §1
# Man(a1-3)[Man(a1-6)]Man = biological target: Man(a1-3)[Man(a1-6)]Man
# How it was run: as §1
# [10] = biological target: Man(a1-3)[Man(a1-6)]Man(a1-6)[Man(a1-2)Man(a1-3)]Man(b1-4)GlcNAc(b1-4)GlcNAc
# How it was run: as §1
# [11] = biological target: Neu5Ac(a2-3)Gal(b1-3)GlcNAc(b1-2)Man(a1-3)[GlcNAc(b1-4)][Neu5Ac(a2-3)Gal(b1-3)GlcNAc(b1-2)Man(a1-6)]Man(b1-4)GlcNAc(b1-4)GlcNAc
# How it was run: as §1
# [12] = biological target: Neu5Ac(a2-3)Gal(b1-3)GlcNAc(b1-4)Gal(b1-4)Glc
# How it was run: as §1
# [13] = biological target: Neu5Ac(a2-3)Gal(b1-3)[Neu5Ac(a2-6)]GlcNAc(b1-3)[Fuc(a1-3)[Gal(b1-4)]GlcNAc(b1-6)]Gal(b1-4)Glc
# How it was run: as §1
# [14] = biological target: Neu5Ac(a2-3)Gal(b1-4)GlcNAc(b1-2)[Neu5Ac(a2-3)Gal(b1-4)GlcNAc(b1-6)]Man(a1-6)[Neu5Ac(a2-3)Gal(b1-4)GlcNAc(b1-2)Man(a1-3)]Man(b1-4)GlcNAc(b1-4)GlcNAc
# How it was run: as §1
# [15] = biological target: Neu5Ac(a2-3)Gal(b1-4)GlcNAc(b1-3)Gal(b1-4)GlcNAc(b1-2)Man(a1-3)[Neu5Ac(a2-3)Gal(b1-4)GlcNAc(b1-3)Gal(b1-4)GlcNAc(b1-2)Man(a1-6)]Man(b1-4)GlcNAc(b1-4)GlcNAc
# How it was run: as §1
# [16] = biological target: Neu5Ac(a2-3)Gal(b1-4)GlcNAc(b1-3)Gal(b1-4)GlcNAc(b1-3)Gal(b1-4)GlcNAc(b1-2)Man(a1-3)[Neu5Ac(a2-3)Gal(b1-4)GlcNAc(b1-3)Gal(b1-4)GlcNAc(b1-3)Gal(b1-4)GlcNAc(b1-2)Man(a1-6)]GalNAc
# How it was run: as §1
# [17] = biological target: Neu5Ac(a2-3)Gal(b1-4)GlcNAc(b1-3)Gal(b1-4)GlcNAc(b1-3)GalNAc
# How it was run: as §1
# [18] = biological target: Neu5Ac(a2-3)Gal6S(b1-4)[Fuc(a1-3)]GlcNAc
# How it was run: as §1
# [19] = biological target: Neu5Ac(a2-6)Gal(b1-4)GlcNAc(b1-2)Man(a1-3)[Gal(b1-4)GlcNAc(b1-2)Man(a1-6)]Man(b1-4)GlcNAc(b1-4)GlcNAc
# How it was run: as §1
# [20] = biological target: Neu5Ac(a2-6)Gal(b1-4)GlcNAc(b1-2)Man(a1-3)[GlcNAc(b1-2)Man(a1-6)]Man(b1-4)GlcNAc(b1-4)GlcNAc
# How it was run: as §1
# [21] = biological target: Neu5Ac(a2-6)Gal(b1-4)GlcNAc(b1-3)Gal(b1-4)GlcNAc(b1-3)Gal(b1-4)GlcNAc(b1-2)Man(a1-3)[Neu5Ac(a2-6)Gal(b1-4)GlcNAc(b1-3)Gal(b1-4)GlcNAc(b1-3)Gal(b1-4)GlcNAc(b1-2)Man(a1-6)]GalNAc
# How it was run: as §1
# [22] = biological target: Neu5Ac(a2-6)Gal(b1-4)GlcNAc(b1-6)[Gal(b1-3)GlcNAc(b1-3)]Gal(b1-4)Glc
# How it was run: as §1
# Neu5Ac(a2-8)Neu5Ac = biological target: Neu5Ac(a2-8)Neu5Ac
# How it was run: as §1
# [23] = biological target: Neu5Ac(a2-8)Neu5Ac(a2-3)[GalNAc(b1-4)]Gal(b1-4)Glc
# How it was run: as §1
binder,measurement,setting,value
B1,glycan array binding signal (z-score),GalNAc(b1-3)Gal,-0.175
same,glycan array binding signal (z-score),GalNAc6S(b1-4)GlcNAc,0.047
same,glycan array binding signal (z-score),Glc(b1-6)Glc,1.72
same,glycan array binding signal (z-score),[1],0.947
same,glycan array binding signal (z-score),[2],0.458
same,glycan array binding signal (z-score),[3],3
same,glycan array binding signal (z-score),[4],0.372
same,glycan array binding signal (z-score),[5],-0.149
same,glycan array binding signal (z-score),[6],-0.369
same,glycan array binding signal (z-score),[7],-0.057
same,glycan array binding signal (z-score),GlcNAc(b1-6)GalNAc,-0.08
same,glycan array binding signal (z-score),[8],0.071
same,glycan array binding signal (z-score),[9],0.153
same,glycan array binding signal (z-score),Man(a1-3)[Man(a1-6)]Man,-0.471
same,glycan array binding signal (z-score),[10],3.18
same,glycan array binding signal (z-score),[11],0.514
same,glycan array binding signal (z-score),[12],0.17
same,glycan array binding signal (z-score),[13],-0.645
same,glycan array binding signal (z-score),[14],-0.275
same,glycan array binding signal (z-score),[15],1.02
same,glycan array binding signal (z-score),[16],6.63
same,glycan array binding signal (z-score),[17],-0.31
same,glycan array binding signal (z-score),[18],-0.433
same,glycan array binding signal (z-score),[19],-0.515
same,glycan array binding signal (z-score),[20],0.511
same,glycan array binding signal (z-score),[21],2.32
same,glycan array binding signal (z-score),[22],-0.577
same,glycan array binding signal (z-score),Neu5Ac(a2-8)Neu5Ac,-0.234
same,glycan array binding signal (z-score),[23],-0.626
